Screening results: PubChem, several laboratories
This is a sample that favours compounds with a hit; in the whole collection about 4% have one here.
Mtb betalactam = beta-lactam sensitization of Mtb H37Rv, H37Rv; M. tuberculosis H37Rv growth with meropenem, percent inhibition; inhibition, % at 25 µM; 0.27% of 330,000 active; AID 434955, 2010;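 further: growth measured after seven days incubation then overnight dye step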
Mtb FBA inh = Mtb FBA enzyme inhibitors, primary screen, biochemical, fluorescence, strain H37Rv; Fructose-bisphosphate aldolase (Mycobacterium tuberculosis (strain ATCC 25618 / H37Rv)), …; purified M. tuberculosis FBA, fluorescence read-out; inhibition, % at 1 µM; 2.3% of 360,000 active; AID 588726, 2011; in the data active means inhibition above about 27%
GDH-TPI counter = GDH-TPI coupling enzyme inhibitors, primary screen, artefact control for M. tuberculosis FBA inhibitor project, biochemical, absorbance, full deck | 1.2% of 360,000 active | inhibition, % at 4.8 µM | GDH-TPI coupled enzyme counterscreen, NADH absorbance; in the data active means inhibition above about 30%
RecA intein inh = Mtb RecA intein splicing inhibitors, primary screen, biochemical, fluorescence, HTS; 0.75% of 290,000 active; Protein RecA (Mycobacterium tuberculosis (strain ATCC 25618 / H37Rv)), P9WHJ3; cell-free RecA intein splicing; inhibition, % (concentration not given with the values); in the data active means inhibition above about 30%
Mtb UGM inh = M. tuberculosis UGM enzyme inhibitors, primary screen, biochemical, fluorescence polarization, single point; UDP-galactopyranose mutase (Mycobacterium tuberculosis (strain ATCC 25618 / H37Rv)), …; purified UGM, fluorescence polarization probe displacement; inhibition, % at 10 µM; 0.06% of 320,000 active; AID 504406, 2011; in the data active means inhibition above about 10%, passing the limit was not always enough
Target sequence (P9WIQ1 whole entry, looked up): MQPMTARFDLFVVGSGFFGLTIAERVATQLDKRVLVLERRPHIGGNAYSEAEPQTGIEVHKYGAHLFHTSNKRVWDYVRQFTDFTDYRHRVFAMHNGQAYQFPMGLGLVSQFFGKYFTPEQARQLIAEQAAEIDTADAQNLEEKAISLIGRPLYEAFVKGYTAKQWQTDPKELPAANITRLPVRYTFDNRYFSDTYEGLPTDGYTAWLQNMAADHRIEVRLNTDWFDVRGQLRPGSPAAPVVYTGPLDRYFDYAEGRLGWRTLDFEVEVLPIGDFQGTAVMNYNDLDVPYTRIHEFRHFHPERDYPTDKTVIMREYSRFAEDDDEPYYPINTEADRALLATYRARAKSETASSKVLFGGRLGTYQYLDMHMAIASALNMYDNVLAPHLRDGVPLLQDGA
Rv3671c inh = Rv3671c serine protease inhibitors, primary screen, biochemical, fluorescence polarization, M. tuberculosis H37Rv; P9WHR9; inhibition, % at 5.96 µM; 0.048% of 320,000 active; in the data active means inhibition above about 38%;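 further: extracellular domain of Rv3671c used as enzyme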
GFP chromophore = counter-screen: blocks GFP chromophore formation, dose response, counter-screen, biochemical, fluorescence, homogeneous; 83% of 2,100 active; EC50, µM; shares compounds with RecA intein inh; AID 434968, 2010; cell-free GFP chromophore formation
A number is an active result; i = inactive; nt = no result given. Unless noted, how the calls were made is not given here.

SMILES	Mtb betalactam	Mtb FBA inh	GDH-TPI counter	RecA intein inh	Mtb UGM inh	Rv3671c inh	GFP chromophore
Cc1nnc(NC(=O)c2nc(S(=O)(=O)Cc3ccccc3)ncc2Cl)s1	i	i	i	56	i	i	16
Cn1ncc(Br)c1NC(=O)c1cc(Cl)cc(Cl)c1	i	i	i	i	i	i	nt
NC(=O)N=Nc1c(O)n(Cc2ccccc2)c2ccc(Br)cc12	i	i	i	i	i	nt	nt
CN1CCc2cc3c(c4c2C1Cc1ccccc1-4)OCO3 (stereo unspecified)	i	i	i	54.7	i	i	0.869
Cc1ccc(N(CCC#N)C(=O)CN2C(=O)NC(Cc3ccccc3)C2=O)cc1 (stereo unspecified)	i	i	i	i	i	i	nt
Cc1ccccc1N1CCN(C2CCCN(C(=O)c3ccsc3)C2)CC1 (stereo unspecified)	i	i	i	i	i	nt	nt
O=c1cc(CN2CCN(c3ccc(Cl)c(Cl)c3)CC2)c2ccccc2o1	nt	i	nt	nt	nt	nt	nt
NC1=C(Br)C(=O)c2ccccc2C1=O	i	i	i	89.6	i	i	5.38
CC(=O)Nc1ccc(NC2=C/C(=N/S(=O)(=O)c3cccs3)c3ccccc3C2=O)cc1	i	i	i	nt	i	i	nt
O=C1C(Cl)=C(N2CCC(C(=O)O)CC2)C(=O)c2ccccc21	i	i	i	50	i	i	13
Cc1cccc(C(=O)Nc2ccc(C(=O)N/N=C/c3ccc4c(c3)OCO4)cc2)c1	i	i	i	i	i	i	nt
CC1(N(O)C=C2C=CC(=O)C=C2)CCCCC1=O (stereo unspecified)	i	i	i	i	i	i	nt
CCCCCC(=O)N1C[C@H](n2cc(C3CC3)nn2)[C@@H](O)C[C@@H]1c1ccc(Cl)cc1	nt	i	i	nt	nt	nt	nt
O=C(Cc1ccccc1)NC1(O)C(=O)c2ccccc2C1=O	i	i	i	66.1	i	i	11
Cc1nc2ccccc2c2c1C(=O)N(C)C2=O	i	i	i	58	i	i	18
Cc1nnc(N/N=C\c2ccc(-c3ccccc3[N+](=O)[O-])o2)n1N	i	i	i	50	i	i	39
N=C1CCC(=N)c2c1c(O)c1ccccc1c2O	i	i	i	90.7	i	i	27.6
CCOc1ccccc1Nc1ccc(C(=O)O)cc1N	i	i	i	i	i	i	nt
CC(CCc1ccccc1)NC(=O)COC(=O)c1ccc(S(C)(=O)=O)c([N+](=O)[O-])c1 (stereo unspecified)	i	i	i	55	i	i	32
CCOC(=O)CSCCOc1ccc(C=C2C(=O)NC(=O)NC2=O)cc1OC	i	i	i	73.4	i	i	i
Cc1cccc(OCCC(=O)Nc2ccc(N3CCOCC3)cc2N2CCOCC2)c1	i	i	i	nt	i	i	nt
Cc1cccc(C(=O)NNC(=O)C2CC2)c1	i	i	i	nt	i	i	nt
Cc1ccc(OCC(=O)Nc2ccc(CN3CCOCC3)cc2)cc1C	i	i	i	i	i	i	nt
CC(C)(C)C(=O)Nc1ccc(N=Nc2ccccc2)cc1	i	i	i	35	i	i	8.7
Cc1ccc(C(=O)NC2(O)C(=O)c3ccccc3C2=O)cc1C	i	i	i	68.2	i	i	12.1
SMILES	Mtb betalactam	Mtb FBA inh	GDH-TPI counter	RecA intein inh	Mtb UGM inh	Rv3671c inh	GFP chromophore
COc1cc(-c2cc(C(=O)Nc3c(Cl)cc(Cl)cc3Cl)c3ccccc3n2)cc(OC)c1OC	i	i	i	i	i	i	nt
CC(C)C(=NO)c1ccccc1	nt	i	i	nt	nt	nt	nt
CCOC(=O)CCc1c(C)nc2c(c(C)nn2-c2ccccc2)c1C	i	i	i	i	i	i	nt
Cc1ccc(-c2[nH]nc3c2C(c2cccnc2)C(C#N)=C(N)O3)cc1 (stereo unspecified)	i	i	i	69.1	i	i	13.5
Nc1cc2c(cc1N)-c1ccccc1C2	nt	i	i	nt	nt	nt	nt
Cc1ccc2c(c1)N(C(=O)CSc1nncn1C)C(C)(C)c1ssc(=S)c1-2	i	i	i	39	i	i	14
Cc1ccc(Sc2ccc(NC(=O)CCl)cc2)c(C)c1	i	nt	nt	90	i	i	8.1
Cc1ccccc1N1C(=O)C(Cl)=C(N2CCOCC2)C1=O	i	i	i	59	i	i	12
CCc1cccc(CC)c1NC(=O)CSc1nnc(C2CC2)n1C	i	i	i	i	i	i	nt
Cc1[nH]nc2c1C(c1ccsc1)C(C#N)=C(N)O2 (stereo unspecified)	i	i	i	83	i	i	39
COCc1[nH]nc2c1C1(CCSCC1)C(C#N)=C(N)O2	i	i	i	74	i	i	20
O=c1c(Cl)c(Cl)cnn1Cc1nnc(-c2ccc(Cl)cc2)o1	nt	i	i	37.4	nt	nt	9.33
Cc1[nH]c2ccccc2c1CCNC(=O)c1ccc2c(c1[N+](=O)[O-])C(=O)c1ccccc1C2=O	i	i	i	84	i	i	31
O=C1C=C(Nc2ccccc2)c2ccccc2C1=O	nt	i	i	69.6	nt	nt	0.85
COc1ccc(C(=O)/C(=C/c2cccs2)c2nc3ccccc3o2)cc1	i	i	i	46	i	i	i
CCn1c(O)c(/C=C2\C=NN=C2c2ccc(C)cc2)sc1=S	i	i	i	i	i	i	nt
CC(=O)Oc1ccc2c(=O)oc(-c3ccccc3C)nc2c1	i	i	i	33.2	i	i	i
COc1ccc(C2=NN(c3ccccc3)C(=O)/C2=C\c2ccc(O)c(OC)c2)cc1	i	i	i	92.5	i	i	2.58
N#CC1=C(N)Oc2n[nH]c(-c3ccccc3)c2C1c1cccnc1 (stereo unspecified)	i	i	i	80.5	i	i	17.2
Cc1cc(Cl)c(C)c(S(=O)(=O)N2CCN(CC(=O)N3CCOCC3)CC2)c1Cl	i	i	i	nt	i	i	nt
Cc1ccc(-n2c(O)c(C=NC3CCS(=O)(=O)C3)c3ccccc3c2=O)c(C)c1 (stereo unspecified)	i	i	i	i	i	i	nt
O=C(NNC(=O)C1CCC1)c1ccccc1F	i	i	i	i	i	i	nt
COc1ccc(C2=NN(c3nc(C)cc(C)n3)C(=O)C2)cc1	i	i	i	78.3	i	i	6.87
O=c1ccc(Br)c[nH]1	i	i	i	i	i	i	nt
Cc1ccc(C2CC(c3cccs3)=NN2C(=O)CCl)cc1 (stereo unspecified)	i	i	i	82.1	i	i	3.81
CCc1ccccc1N1C(=O)C(Cl)=C(N2CCOCC2)C1=O	i	i	i	67	i	i	9.9
